Experimental data reported in paper PMC4552634, “A New Set of Chemical Starting Points with Plasmodium falciparum Transmission-Blocking Potential for Antimalarial Drug Discovery” (PLoS ONE, 2015).
Out of some 13,000 compounds screened, about 3,200 (25%) showed an effect of 50% or more. The list shows a part of the results.

The molecules below were run on P. falciparum stage V gametocytes. Conditions: 48 h, 5 µM; inhibitor.
Parameters: BacTiter-Glo ATP luminescence viability of purified stage V gametocytes in 384-well plates, per cent inhibition versus DMSO

Going from `O=C1CN(C(=O)CCC2CCCC2)C(c2ccc(F)cc2)c2cc(F)ccc2N1` (stereo not drawn) [TCMDC-124463] to `O=C(Nc1cccc(OC2CCN(Cc3ccccc3)CC2)c1)c1ccc(Cl)c(Cl)c1` [TCMDC-139542], the “% Inhibition” value rises from -48.27% to 5.419%.

First: O=C(Nc1cccnc1)c1ccc(-c2cc3ccncc3cc2OC2CCNCC2)s1 [TCMDC-134228]
Second: O=C(Nc1ccccc1)c1ccc(-c2cc3ccncc3cc2OC2CCNCC2)s1 [TCMDC-134227]
The “% Inhibition” value of the first is lower: 62.63% for the first, 77.06% for the second.

First: Nc1ncc(-c2cc3ccccc3o2)c(N)n1 [TCMDC-137177]
Second: c1ccc2oc(-c3cc4ccncc4cc3OC3CCNCC3)cc2c1 [TCMDC-134160]
The “% Inhibition” value of the first is lower: 18.48% for the first, 92.38% for the second.

Compared with `c1ccc(-c2cc3cccc(-c4nc5ccncc5[nH]4)c3o2)cc1` [TCMDC-140516], `Nc1ccc(-c2nc3c(ccc4ccccc43)[nH]2)cc1` [TCMDC-124395] is higher in “% Inhibition” value: 7.065% for the first, 24.31% for the second.

Going from `COc1cccc(-c2nn(C)c3sc(C(=O)Nc4cccnc4)cc23)c1` [TCMDC-123584] to `C=Cc1cc(NC(=O)N2CCc3cc(OC)c(C(F)(F)F)cc32)cc(-c2cccnc2)c1` [TCMDC-139030], the “% Inhibition” value rises from -55.35% to -6.517%.

Going from `Cc1cc(NC(=O)c2cccs2)ccc1OC1CCN(Cc2ccccc2)CC1` [TCMDC-133988] to `c1cncc(NCc2ccc(-c3cc4ccncc4cc3OC3CCNCC3)s2)c1` [TCMDC-134161], the “% Inhibition” value falls from 37.37% to 28.32%.

Compared with `CCOC(=O)c1ccc(NC(=O)Nc2cccc(-c3ccc(-c4nc5cccc(C)c5[nH]4)s3)c2)cc1` [TCMDC-133258], `O=C(Nc1ccsc1)Nc1cccc(-c2cccc(-c3nc4ccc(F)cc4[nH]3)c2)c1` [TCMDC-133216] is higher in “% Inhibition” value: -27.38% for the first, -18.7% for the second.

Compared with `O=C(Nc1cccc(-c2ccc(-c3nc4ccc(F)cc4[nH]3)cc2)c1)Nc1ccc(F)c(F)c1F` [TCMDC-133231], `CC(C)(C)c1ccc(-c2nc3c(ccc4nc(N)nc(N)c43)[nH]2)cc1` [TCMDC-137984] is higher in “% Inhibition” value: -4.749% for the first, 112.2% for the second.

First: CC(C)=CC1C(C(=O)n2c(N)nc3ccccc32)C1(C)C (stereo not drawn) [TCMDC-131688]
Second: CC(C)(C)c1ccc(Cc2cccc3nc(N)nc(N)c23)cc1 [TCMDC-137821]
The “% Inhibition” value of the first is higher: 3.871% for the first, -51.22% for the second.

Going from `CC(C)n1c(C(C)(C)C)cc2c3c(N)nc(N)nc3ccc21` [TCMDC-137311] to `Cc1c(C(C)(C)C)ccc2nc(N)nc(N)c12` [TCMDC-137831], the “% Inhibition” value falls from 32.82% to -39.39%.

Going from `Cc1cc(N)cc2[nH]c(-c3ccc(N)cc3)nc12` [TCMDC-124391] to `Cc1c(N)ccc2[nH]c(-c3ccc(N)cc3)nc12` [TCMDC-124242], the “% Inhibition” value rises from -6.074% to 91.56%.

Compared with `CC(C)c1cc2c(ccc3nc(N)nc(N)c32)[nH]1` [TCMDC-137847], `CC(C)(C)c1ccc(-c2cc3c(ccc4nc(N)nc(N)c43)[nH]2)cc1` [TCMDC-137977] is higher in “% Inhibition” value: 19.02% for the first, 117.8% for the second.
